# Experimental data as given in the supplement of paper PMC3545927.
# This is one part of the list. How many sequences the whole screen found active is unknown.
# Biological target: furin, P09958
# Test: furin cleavage Z-score vs untreated control; higher = more cleavage, active = 3.5 or more, inactive = 1 or less, 8 variable residues between constant flanks
# Protocol: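 Multiplexed peptide-cDNA fusion cleavage assay. 8-mer variable peptides flanked by constant Cys-Ala (N-term) and Ala-Gly-Asn-Ala-Ser-Ala-Ser-Ala (C-term) and conjugated to a cDNA oligonucleotide were bead-immobilised via the N-terminus. They were treated with purified furin at a 1:10 enzyme:substrate ratio in 50 mM HEPES pH 7.5, 1 mM CaCl2, 100 mM NaCl for 7.5, 15 or 30 min. Released cDNA was counted by next-generation sequencing, and log counts versus no-furin controls were lowess-adjusted and converted to robust Z-scores.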
# Chain of furin, P09958 (P09958 whole entry): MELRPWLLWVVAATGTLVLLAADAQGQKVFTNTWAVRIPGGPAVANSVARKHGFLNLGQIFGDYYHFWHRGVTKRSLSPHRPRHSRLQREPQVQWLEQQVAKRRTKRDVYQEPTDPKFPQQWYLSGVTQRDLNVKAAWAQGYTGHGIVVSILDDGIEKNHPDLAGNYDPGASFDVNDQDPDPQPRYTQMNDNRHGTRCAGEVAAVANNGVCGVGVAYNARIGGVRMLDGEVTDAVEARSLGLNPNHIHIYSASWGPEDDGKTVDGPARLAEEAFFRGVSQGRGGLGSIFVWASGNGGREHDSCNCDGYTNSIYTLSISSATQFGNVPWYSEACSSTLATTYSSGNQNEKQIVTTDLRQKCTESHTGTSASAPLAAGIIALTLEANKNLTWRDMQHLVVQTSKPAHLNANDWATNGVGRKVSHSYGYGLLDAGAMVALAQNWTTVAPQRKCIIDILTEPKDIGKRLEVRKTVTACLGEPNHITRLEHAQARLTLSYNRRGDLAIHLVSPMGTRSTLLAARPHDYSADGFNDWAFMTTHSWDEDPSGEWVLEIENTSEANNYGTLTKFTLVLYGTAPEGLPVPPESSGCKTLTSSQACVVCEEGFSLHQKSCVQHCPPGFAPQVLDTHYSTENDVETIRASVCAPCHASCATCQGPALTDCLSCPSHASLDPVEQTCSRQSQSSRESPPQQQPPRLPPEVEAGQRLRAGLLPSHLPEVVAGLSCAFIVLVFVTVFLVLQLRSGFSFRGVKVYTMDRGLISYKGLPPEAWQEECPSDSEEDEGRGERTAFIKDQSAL
Sequence,furin cleavage Z-score (7.5 min),furin cleavage Z-score (15 min),furin cleavage Z-score (30 min)
CAAVEVDGAGAGNASASA [CS7],0.521 (inactive),0.0281 (inactive),-2.24 (inactive)
CASLKRDVSLAGNASASA [FS-2473],-0.763 (inactive),0.0335 (inactive),1.41
CASLKRQKRQAGNASASA [FS-502],11.6 (active),12.1 (active),8.85 (active)
CAENPCHRPSAGNASASA [HC2341],-0.397 (inactive),1.48,0.0102 (inactive)
CAEVIKGGRHAGNASASA [HC852],-2.02 (inactive),-1.42 (inactive),-1.4 (inactive)
CALLRIPQAIAGNASASA [HC329],-0.657 (inactive),-1.81 (inactive),-0.194 (inactive)
CANLLRVFRQAGNASASA [FS-468],0.426 (inactive),-0.885 (inactive),0.089 (inactive)
CASDGRGKRHAGNASASA [FS-1277],6.1 (active),6.45 (active),6.27 (active)
CASSNVSVAHAGNASASA [HC1554],-2.36 (inactive),-0.374 (inactive),-0.657 (inactive)
CALYRLGAVQAGNASASA [HC973],0.321 (inactive),-0.642 (inactive),0.286 (inactive)
CAVQIVSTAAAGNASASA [HC690],0.498 (inactive),-1.18 (inactive),-0.374 (inactive)
CAKQGVSKRHAGNASASA [FS-261],2.25,2.44,3.51 (active)
CALLRRPFRQAGNASASA [FS-1361],2.8,1.06,3.65 (active)
CALLRRGKRHAGNASASA [FS-51],11 (active),10.8 (active),8.35 (active)
CADCEVVTSTAGNASASA [HC2300],0.556 (inactive),0.654 (inactive),-0.729 (inactive)
CAQVCCSMSYAGNASASA [HC2002],-0.191 (inactive),-0.875 (inactive),0.558 (inactive)
CAMEECSQELAGNASASA [HC1752],0.357 (inactive),-0.13 (inactive),-0.468 (inactive)
CAVGIFRAAVAGNASASA [HC749],-0.179 (inactive),-0.141 (inactive),0.209 (inactive)
CAARVCSCLWAGNASASA [HC525],-1.84 (inactive),-1.52 (inactive),1.13
CAEKEVPCHRAGNASASA [HC2454],0.758 (inactive),-0.375 (inactive),1.43
CATLRRYKRHAGNASASA [FS-964],11.2 (active),10.9 (active),8.76 (active)
CALLWRQEMGAGNASASA [HC1276],1.14,0.0716 (inactive),0.841 (inactive)
CADQRPYCWHAGNASASA [HC401],0.793 (inactive),-0.215 (inactive),1.33
CAPTGREKRPAGNASASA [FS-75],0.811 (inactive),0.063 (inactive),0.807 (inactive)
CALLRRQIRTAGNASASA [FS-1642],6.82 (active),8.8 (active),8.78 (active)
CAGIDPNIRTAGNASASA [HC797],-1.41 (inactive),-0.301 (inactive),-1.74 (inactive)
CAHEGREKRHAGNASASA [FS-1630],7.09 (active),9.28 (active),8.39 (active)
CAETPCHRPSAGNASASA [HC2338],-0.427 (inactive),-0.0389 (inactive),1
